KB-V1 cytotox – qHTS assay for MDR1-selective chemotherapeutics: Primary screen using the drug-selected MDR subline cells KB-V1. AID 1347076, 2019. Potency, µM (top dose mostly 46.1 µM), most hits filed as cytotoxic. hit rate 3.4% among 400,000. KB-V1 MDR cells viability, CellTiter-Glo, 72 h; note: % is set by controls: 0 for no effect and ±100 for the full control effect; nearly all actives have a fitted effect of over 60% in size
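qHTS viability screen in drug-selected KB-V1 MDR cells: 72 h compound treatment at 37 degrees C, ATP luminescence end point.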
ATXN2 expr inh – Primary qHTS for Inhibitors of ATXN expression. hit rate 0.72% among 360,000. Potency, µM (highest dose often 57 µM), for inactives: at the highest dose activity change, negative = inhibition, most hits filed as inhibitors. HEK-293 ATXN2-luciferase reporter, luminescence, 24 h. AID 1745845, 2022; note: % is set by controls: 0 for no effect and ±100 for the full control effect; nearly all actives have a fitted effect of over 55% in size
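qHTS (up to 57 uM final) was run with 24 h compound exposure of reporter cells at 37 °C. Each well was multiplexed: SteadyGlo luminescence measured ATXN2-luciferase expression after a fluorogenic Gly-Phe-AFC viability readout (25 uM final).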
ATXN viability – Viability Counterscreen for Primary qHTS for Inhibitors of ATXN expression. S2 cells (HEK-293 line with an ATXN2-luciferase reporter) viability, CellTiter-Fluor protease fluorescence, 24 h. Potency, µM (titrated, usually from 56.7 µM), hits mostly cytotoxic. hit rate 0.49% among 400,000. AID 651635, 2014; note: nearly all actives have a fitted effect of over 40% in size
KB-3-1 cytotox – qHTS assay for MDR1-selective chemotherapeutics: Primary screen using the parental adenocarcinoma cell KB-3-1; hit rate 1.4% among 400,000; AID 1347075, 2019; Potency, µM (series often up to 46.1 µM), hits mostly cytotoxic; KB-3-1 viability, CellTiter-Glo ATP luminescence, 72 h; note: % is set by controls: 0 for no effect and ±100 for the full control effect; nearly all actives have a fitted effect of over 60% in size
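Luminescent ATP read-out (CellTiter-Glo) measures survival of drug-naive KB-3-1 cells after 72 h compound exposure at 37 °C. Titration series was screened from lowest to highest concentration, with DMSO vehicle plates as background controls.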
TGFb SMAD3 inh – qHTS for Inhibitors of TGF-b; HepG2 CAGA-GFP TGF-b/SMAD3 reporter, GFP fluorescence, 18 h; TGF-beta stimulated, 500 pg/mL final; Potency, µM (titrated, usually from 46.1 µM), inactives show top-dose activity, negative = inhibition, hits mostly inhibitors; hit rate 1.2% among 410,000; AID 588855, 2011; note: % is set by controls: 0 for no effect and ±100 for the full control effect; nearly all actives have a fitted effect of over 65% in size
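Smad-responsive CAGA-GFP expression was quantified in HEPG2 cells exposed to compounds and 500 pg/mL final TGF-beta for 18 h at 37 degrees C; unstimulated wells defined full inhibition.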
HepG2 tox – qHTS for Inhibitors of TGF-b: Cytotox Counterscreen; HepG2 CAGA-GFP viability, ATP luminescence, 18 h; Potency, µM (doses to about 46.1 µM), without a hit: at the highest dose activity change, negative = cytotoxicity, actives largely listed as cytotoxic; hit rate 0.76% among 410,000; AID 588856, 2011
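HepG2 CAGA-GFP cells (1000/well, DMEM with 1% FBS) received compound, then TGF-beta at 500 pg/mL final, and were incubated 18 hours at 37 degrees C. Viability was read by CellTiter-Glo luminescence. Media-only wells were set as complete cell-killing and DMSO as no toxicity.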
* marks the source's active call; other numbers are inactive results; i = inactive; u = inconclusive; x = not tested or not shown. A selection: hits, their analogues and other compounds. The true share with any hit is near 5.9%. Calls come from the whole dose curve; as a rule, active = well fitted curve in the direction sought with a large enough effect; inconclusive = small, poorly fitted or top-dose-only effect, or another doubt; inactive = no such curve, though single readings can be large; an effect the other way counts as inactive or inconclusive. Potency is the fitted concentration of half-maximal effect.

SMILES	KB-V1 cytotox	ATXN2 expr inh	ATXN viability	KB-3-1 cytotox	TGFb SMAD3 inh	HepG2 tox
Cc1nn(Cc2ccc(Cl)cc2)c(C)c1NC(=O)Cn1nc([N+](=O)[O-])c(Cl)c1C	i	5.9%	i	u	4.3%	-5.5%
N=c1c2c(-c3ccccc3)c(-c3ccccc3)n(Cc3ccco3)c2ncn1CCCN1CCOCC1	20.6µM*	-28.9%	i	20.6µM*	u	-40.6%
COc1ccccc1Oc1coc2cc(OC(=O)N3CCOCC3)ccc2c1=O	23.1µM*	-2.6%	u	u	45.7%	-5.2%
CCN(Cc1ccccc1)C(c1ccc(C(F)(F)F)cc1)c1nnnn1C(C)(C)C (centres undefined)	20.6µM*	u	i	16.4µM*	1.1%	1.3%
Cc1cc(=O)oc2cc(OCC(=O)Nc3c(C(C)C)cccc3C(C)C)ccc12	i	-2.7%	i	i	-12.5%	-2.0%
COc1ccc(-c2cc(C(=O)Nc3ccc(C#N)cc3)no2)cc1	u	7.9%	i	i	0.3%	-9.2%
CCCCNC(=O)c1nc(-c2cc3ccccc3[nH]2)oc1-c1ccccc1	8.2µM*	x	x	i	x	x
Cc1cnc(-n2ncc(C(=O)N(C)C3CCOC3)c2C)nc1-c1ccc(F)cc1 (centres undefined)	x	x	i	x	x	x
CCc1ccc(-c2nc(CN3CCC(C(=O)NCc4ccccc4OC)CC3)c(C)o2)cc1	u	x	x	u	u	14.1µM*
CC1CN(Cc2cccn2-c2ncccn2)Cc2cc(Cl)ccc2O1 (centres undefined)	x	x	i	x	x	x
COc1cc(CN2CCCC(c3nc(-c4ccncc4)ncc3-c3ccccc3)C2)ccc1O (centres undefined)	x	x	i	x	x	x
CCC1CSC(Nc2ccc(C(=O)/C=C/c3ccc(Br)cc3)cc2)=N1 (centres undefined)	u	u	u	i	15.8µM*	-57.3%
CCn1c(SCC(=O)N(Cc2ccccc2)C2CCS(=O)(=O)C2)nc2ccccc2c1=O (centres undefined)	i	1.9%	i	i	1.6%	2.0%
O=C(C1CCCN(S(=O)(=O)c2ccccc2[N+](=O)[O-])C1)N1CCN(c2ccccc2)CC1 (centres undefined)	5.8µM*	-9.2%	u	i	-16.5%	-0.1%
O=C(N/N=C/C=C\c1ccccc1[N+](=O)[O-])c1cc(-c2ccc3ccccc3c2)n[nH]1	i	-30.9%	u	i	12.6µM*	8.91µM*
Cc1c(N)nc(C(CC(N)=O)NCC(N)C(N)=O)nc1C(=O)NC(C(=O)NC(C)C(O)C(C)C(=O)NC(C(=O)NCCc1nc(-c2nc(C(=O)NCCCN[C@@H](C)c3ccccc3)cs2)cs1)C(C)O)C(O[C@@H]1O[C@@H](CO)[C@@H](O)[C@H](O)[C@@H]1O[C@H]1O[C@H](CO)[C@@H](O)[C@H](OC(N)=O)[C@@H]1O)c1cnc[nH]1 (some centres undefined)	x	x	i	x	x	x
CCC(=O)N1c2ccccc2CC1C(=O)NCCc1ccccc1 (centres undefined)	i	-4.8%	i	i	2.1%	6.0%
CCOC(=O)C1CCCN(c2c(C(=O)c3ccccc3)cnc3ccc(OC)cc23)C1 (centres undefined)	u	-10.8%	i	i	-23.5%	-24.0%
COc1ccccc1CN1CCC2(CCC(CNC(=O)c3ccccc3N(C)C)O2)CC1 (centres undefined)	x	x	i	x	x	x
CCc1ccc(NC(=O)c2cnn(-c3c(C)cccc3C)c2C2CCN(C(=O)OC(C)(C)C)CC2)cc1	u	14.0%	i	u	-11.1%	-1.3%
CCn1c(/C=C/c2c(C)n(CC)c3ccccc23)nc2ccccc2c1=O	1.64µM*	1.7%	u	i	14.6%	24.9%
O=C(c1ccc2nc(-c3ccco3)c(-c3ccco3)nc2c1)N1CCN(c2ccccc2)CC1	23.1µM*	u	u	i	-17.3%	-15.6%
Cc1cc(C(=O)COC(=O)c2ccc[nH]c2=O)c(C)n1C1CC1	i	41.7%	u	i	8.3%	1.0%
Cc1ccccc1OCC(=O)Nc1ccc2c(c1)OCCO2	i	x	i	i	6.6%	10.8%
Cc1cc([N+](=O)[O-])nn1CCCC(=O)Nc1cc(Oc2ccccc2)cc([N+](=O)[O-])c1	i	-9.8%	i	i	-14.2%	9.7%

From PubChem
